# Measurements: the antibiotic and cytotoxicity screens of Wong et al. (2023)
# The campaign covered roughly 39,000 compounds. About 3,300 (8.5%) were called active. The entries come from a sample that favours actives as a whole.
# Test system: HepG2
# Test: cytotoxicity call (relative viability < 0.9)
# Conditions: 10 µM
row,Compound,cytotoxicity call
1,C[C@H]1CN([C@@H](C)CO)C(=O)c2cc(NS(C)(=O)=O)ccc2O[C@H]1CN(C)C(=O)Nc1ccc(C(F)(F)F)cc1,active
2,O=C(C[C@H]1C[C@H]2c3cc(NC(=O)Nc4ccccc4F)ccc3O[C@H]2[C@@H](CO)O1)NCc1ccc(Oc2ccccc2)cc1,inactive
3,C[C@H]1CCCCO[C@H](CN(C)C(=O)Nc2ccc(F)cc2)[C@@H](C)CN([C@@H](C)CO)C(=O)c2cc(NS(=O)(=O)c3cccs3)ccc2O1,inactive
4,N=C(N)N/N=C1\CCc2c(C(=N)N)cccc21,inactive
5,C[C@H]1CN([C@@H](C)CO)C(=O)c2cccc(NC(=O)c3cnccn3)c2O[C@H]1CN(C)C(=O)Nc1ccc2c(c1)OCO2,inactive
6,C[C@@H]1CN([C@@H](C)CO)C(=O)c2cc(NS(=O)(=O)c3ccc(F)cc3)ccc2O[C@@H]1CN(C)S(=O)(=O)c1ccccc1,inactive
7,C[C@H]1CN([C@@H](C)CO)C(=O)Cc2cc(NS(=O)(=O)c3ccc(F)cc3)ccc2O[C@H]1CN(C)S(=O)(=O)c1ccccc1,inactive
8,C[C@@H]1CN([C@@H](C)CO)C(=O)Cc2cc(NC(=O)Nc3cccc4ccccc34)ccc2O[C@@H]1CN(C)S(=O)(=O)c1ccc(Cl)cc1,active
9,NCc1cccc2nsnc12,inactive
10,Cc1ccc(S(=O)(=O)Nc2ccc3c(c2)CC(=O)N([C@H](C)CO)C[C@@H](C)[C@H](CN(C)C(=O)Nc2cccc4ccccc24)O3)cc1,inactive
11,Cc1ccc(S(N)(=O)=O)cc1,inactive
12,C[C@@H]1CCCCO[C@H](CN(C)S(=O)(=O)c2cn(C)cn2)[C@@H](C)CN([C@@H](C)CO)C(=O)c2cc(NC(=O)CCCN(C)C)ccc2O1,inactive
13,C[C@H](CO)N1C[C@H](C)[C@H](CN(C)C(=O)Cc2ccccc2)OCCCC[C@H](C)Oc2ccc(NC(=O)Nc3ccc4c(c3)OCO4)cc2C1=O,active
14,O=C(C[C@H]1C=C[C@H](NC(=O)Cc2ccccn2)[C@H](CO)O1)NCCc1ccncc1,inactive
15,C[C@H]1CCCCO[C@@H](CN(C)C(=O)C2CCCCC2)[C@@H](C)CN([C@@H](C)CO)C(=O)c2cc(NC(=O)Nc3ccc(F)cc3)ccc2O1,active
16,C[C@H]1CN([C@@H](C)CO)C(=O)c2cccc(NC(=O)Nc3ccccc3)c2O[C@H]1CN(C)Cc1ccc(Oc2ccccc2)cc1,inactive
17,COc1ccc(NC(=O)Nc2ccc3c(c2)C(=O)N([C@@H](C)CO)C[C@@H](C)[C@H](CN(C)S(=O)(=O)c2c(C)noc2C)OCCCC[C@@H](C)O3)cc1,inactive
18,C[C@@H]1CN([C@@H](C)CO)C(=O)Cc2cc(NC(=O)Cc3cn(C)c4ccccc34)ccc2O[C@H]1CN(C)Cc1ccc(Oc2ccccc2)cc1,active
19,C[C@@H]1CN([C@@H](C)CO)C(=O)c2cc(NC(=O)CCC(F)(F)F)ccc2O[C@H]1CN(C)Cc1ccc(Cl)c(Cl)c1,active
20,C[C@H]1CN([C@@H](C)CO)C(=O)c2cccc(NC(=O)Nc3ccc(C(F)(F)F)cc3)c2O[C@H]1CN(C)Cc1ccc(Cl)c(Cl)c1,inactive
21,CC(=O)NCCCC[C@@H]1NC(=O)[C@@H]2C[C@H](C(=O)NCCCCCCN(C)C)[C@H](c3ccc(O)cc3)N2C1=O,inactive

row,Compound,cytotoxicity call
1,C[C@@H]1CN([C@H](C)CO)C(=O)c2cccc(NC(=O)NC3CCCCC3)c2O[C@@H]1CN(C)Cc1ccc(C(F)(F)F)cc1,active
2,CN(C)CC[C@H](CSc1ccccc1)Nc1ccc(S(=O)(=O)NC(=O)c2ccc(N3CCN(Cc4ccccc4-c4ccc(Cl)cc4)CC3)cc2)cc1[N+](=O)[O-],inactive
3,C[C@@H]1CCCCO[C@@H](CN(C)C(=O)NC2CCCCC2)[C@@H](C)CN([C@@H](C)CO)C(=O)c2cc(NS(=O)(=O)c3ccc(Cl)cc3)ccc2O1,inactive
4,O=C(C[C@H]1C[C@H]2c3cc(NC(=O)NC4CCCC4)ccc3O[C@H]2[C@@H](CO)O1)NCc1ccc(-c2ccccc2)cc1,inactive
5,Cc1ccc(S(=O)(=O)Nc2cccc3c2O[C@@H](CN(C)S(=O)(=O)c2ccccc2)[C@H](C)CN([C@H](C)CO)C3=O)cc1,inactive
6,COc1ccc(CN(C)C[C@H]2OCCCC[C@H](C)Oc3ccc(NC(=O)NC4CCCCC4)cc3C(=O)N([C@@H](C)CO)C[C@H]2C)cc1,active
7,C[C@H]1CCCCO[C@H](CN(C)S(=O)(=O)c2ccc(Cl)cc2)[C@@H](C)CN([C@@H](C)CO)C(=O)c2cc(NC(=O)C3CCCCC3)ccc2O1,inactive
8,C[C@@H]1CCCCO[C@@H](CN(C)CC2CCCCC2)[C@@H](C)CN([C@@H](C)CO)C(=O)c2cc(NC(=O)CCC(F)(F)F)ccc2O1,inactive
9,Cc1noc(C)c1S(=O)(=O)Nc1ccc2c(c1)C(=O)N([C@H](C)CO)C[C@H](C)[C@@H](CN(C)Cc1ccc(C(F)(F)F)cc1)OCCCC[C@H](C)O2,inactive
10,Cc1ccc(S(=O)(=O)N(C)C[C@H]2OCCCC[C@H](C)Oc3ccc(NC(=O)CCC(F)(F)F)cc3C(=O)N([C@H](C)CO)C[C@@H]2C)cc1,inactive
11,COc1cc(OC)c2c(c1Cl)OC1(C2=O)C(O)=CC(=O)CC1C (configuration not stated),inactive
12,C[C@@H]1CN([C@@H](C)CO)C(=O)c2cccc(NS(=O)(=O)c3cccs3)c2O[C@@H]1CN(C)Cc1ccc(-c2ccccc2)cc1,active
13,Cc1ccc(S(=O)(=O)N(C)C[C@@H]2Oc3ccc(NC(=O)C4CC4)cc3CC(=O)N([C@@H](C)CO)C[C@@H]2C)cc1,active
14,C[C@H](O)C#Cc1ccc2c(c1)O[C@@H](CN(C)C)[C@@H](C)CN([C@@H](C)CO)S2(=O)=O,inactive
15,Cc1cc(C(=O)Nc2cccc3c2O[C@H](CN(C)S(=O)(=O)c2ccc(F)cc2)[C@@H](C)CN([C@@H](C)CO)C3=O)n(C)n1,inactive
16,COc1ccc2cc1Oc1ccc(cc1)CC1c3c(cc4c(c3Oc3cc5c(cc3OC)CCN(C)C5C2)OCO4)CCN1C (configuration not stated),active
17,C#Cc1ccc([C@@H]2C=C(C(=O)N3CCN(Cc4ccc5c(c4)OCO5)CC3)O[C@H](OCC)[C@H]2CCCO)cc1,inactive
18,C[C@@H]1CN([C@@H](C)CO)C(=O)c2cc(NS(=O)(=O)c3ccc(F)cc3)ccc2O[C@@H](C)CCCCO[C@H]1CN(C)C(=O)Nc1cccc2ccccc12,inactive
19,C[C@@H]1CN([C@@H](C)CO)C(=O)c2cc(NC(=O)Nc3ccc4c(c3)OCO4)ccc2O[C@@H](C)CCCCO[C@H]1CN(C)Cc1ccc(Cl)c(Cl)c1,inactive
20,Cc1ccc(S(=O)(=O)Nc2ccc3c(c2)C(=O)N([C@H](C)CO)C[C@@H](C)[C@H](CN(C)C(=O)Nc2ccccc2)OCCCC[C@H](C)O3)cc1,inactive
